The campaign covered roughly 39,000 compounds. About 3,300 (8.5%) were called active. Many of the other results were omitted from the sample, so actives are more common in it than they were.

The assay concerns HepG2. Put plainly: cytotoxicity call (relative viability < 0.9). The following applies: 10 µM.
`Cc1ccc(S(=O)(=O)Nc2ccc3c(c2)C(=O)N([C@@H](C)CO)C[C@@H](C)[C@H](CN(C)Cc2ccc(Cl)c(Cl)c2)OCCCC[C@@H](C)O3)cc1`: the cytotoxicity call is “inactive”.

On to `C[C@H](CO)N1C[C@H](C)[C@H](CN(C)Cc2ccc(Cl)c(Cl)c2)Oc2ccc(NC(=O)NC3CCCCC3)cc2C1=O`, for which the cytotoxicity call was “inactive”. The result for `CCCCC(=O)c1ccc(O)cc1` reads “inactive”; that for `Cc1noc(C)c1NC(=O)N(C)C[C@@H]1Oc2ccc(NC(=O)CCN3CCOCC3)cc2CC(=O)N([C@H](C)CO)C[C@@H]1C`, “inactive”. The result for `C[C@H]1CN([C@@H](C)CO)S(=O)(=O)c2ccc(C#Cc3ccccc3F)cc2O[C@@H]1CN(C)C(=O)Cc1cccnc1` reads “inactive”; that for `C[C@H](CO)N1C[C@H](C)[C@@H](CN(C)CC2CCOCC2)Oc2cc(-c3cccnc3)ccc2S1(=O)=O`, “inactive”; that for `C[C@@H]1CCCCO[C@@H](CN(C)S(=O)(=O)c2ccc(Cl)cc2)[C@@H](C)CN([C@H](C)CO)C(=O)c2cc(NC(=O)Nc3ccc4c(c3)OCO4)ccc2O1`, “inactive”.

On to `Cc1noc(C)c1S(=O)(=O)N(C)C[C@H]1Oc2ccc(NC(=O)c3ccncc3)cc2CC(=O)N([C@H](C)CO)C[C@@H]1C`, for which the cytotoxicity call was “inactive”. For `CC(C)NC(=O)Nc1cccc2c1O[C@@H](CN(C)Cc1ccc(Oc3ccccc3)cc1)[C@@H](C)CN([C@@H](C)CO)C2=O` the value was “inactive”; for `C[C@H](CO)N1C[C@H](C)[C@@H](CN(C)S(=O)(=O)c2ccc(C#N)cc2)OCc2cnnn2CCCC1=O`, “inactive”; for `Cc1ccc(S(=O)(=O)N(C)C[C@H]2OCCCC[C@H](C)Oc3ccc(NC(=O)Nc4cccc5ccccc45)cc3C(=O)N([C@H](C)CO)C[C@H]2C)cc1`, “inactive”.

With `C[C@@H]1CCCCO[C@@H](CN(C)Cc2ccc(Cl)c(Cl)c2)[C@H](C)CN([C@@H](C)CO)C(=O)c2cc(NC(=O)Nc3ccc4c(c3)OCO4)ccc2O1`, the cytotoxicity call is “inactive”. In the case of `COc1ccc(S(=O)(=O)N(C)C[C@H]2Oc3ccc(NC(=O)CCC(F)(F)F)cc3CC(=O)N([C@@H](C)CO)C[C@H]2C)cc1`, the cytotoxicity call is “inactive”. For `Cc1noc(C)c1NC(=O)N(C)C[C@@H]1Oc2c(NC(=O)C3CCOCC3)cccc2C(=O)N([C@H](C)CO)C[C@@H]1C` the value was “inactive”; for `COc1ccc(-n2nc(C(=O)NCC(=O)N3CCN(c4ccccc4)CC3)c3ccccc3c2=O)c(OC)c1`, “inactive”; for `Cc1nc(CO)co1`, “inactive”. With `C=CCC[C@H](Cc1ccc(F)cc1)C(=O)OC[C@@H](NC(=O)[C@@H](CC=C)CC(=O)N[C@@H](CO)Cc1ccccc1)C(C)(C)C`, the cytotoxicity call was “active”. Regarding `C[C@@H]1CCCCO[C@H](CN(C)Cc2ccncc2)[C@H](C)CN([C@@H](C)CO)C(=O)c2cc(NC(=O)NC3CCCCC3)ccc2O1`, the cytotoxicity call was “active”. Turning to `Cc1noc(C)c1S(=O)(=O)N(C)C[C@@H]1Oc2ccc(NS(=O)(=O)c3cn(C)cn3)cc2CC(=O)N([C@@H](C)CO)C[C@H]1C`, the cytotoxicity call is “inactive”. Turning to `C[C@H](CO)N1C[C@H](C)[C@H](CN(C)S(=O)(=O)c2ccccc2)Oc2c(NS(=O)(=O)c3cccs3)cccc2C1=O`, the cytotoxicity call was “inactive”. For `CO[C@@H](CN(C)S(=O)(=O)c1ccc(Cl)cc1)[C@H](C)CN([C@@H](C)CO)S(=O)(=O)c1cccc(Cl)c1` the value was “inactive”; for `C[C@@H]1CCCCO[C@@H](CN(C)Cc2ccc(C(F)(F)F)cc2)[C@@H](C)CN([C@H](C)CO)C(=O)c2cc(NC(=O)Nc3ccc4c(c3)OCO4)ccc2O1`, “inactive”. Take `COc1ccc(S(=O)(=O)N(C)C[C@@H]2Oc3c(NC(=O)c4cnccn4)cccc3C(=O)N([C@@H](C)CO)C[C@H]2C)cc1`: the cytotoxicity call was “inactive”. Consider `CC(C=CC=C(C)C=CC1=C(C)C(=O)CCC1(C)C)=CC=CC=C(C)C=CC=C(C)C=CC1=C(C)C(=O)CCC1(C)C` [CANTHAXANTHIN (euglenanone) ], for which the cytotoxicity call is “inactive”.

Turning to `O=C(C[C@H]1CC[C@H]2[C@@H](COC[C@@H](O)CN2S(=O)(=O)c2cccc(F)c2)O1)NCc1ccc2c(c1)OCO2`, the cytotoxicity call is “inactive”. In the case of `CC(C[N+](C)(C)C)OC(N)=O.[Cl-]` (centres undefined), the cytotoxicity call was “inactive”. On to `C[C@H](CO)N1C[C@H](C)[C@@H](CN(C)CC2CCCCC2)OCCCC[C@H](C)Oc2ccc(NC(=O)Nc3cccc4ccccc34)cc2C1=O`, for which the cytotoxicity call is “active”. For `COc1ccc(S(=O)(=O)N[C@@H]2C=C[C@H](CC(=O)N3CCN(c4ccccc4)CC3)O[C@@H]2CO)cc1`, the cytotoxicity call is “inactive”. On to `C[C@H]1CN([C@@H](C)CO)C(=O)c2cccc(NC(=O)Nc3ccc(C(F)(F)F)cc3)c2O[C@H]1CN(C)C(=O)Nc1ccc(C(F)(F)F)cc1`, for which the cytotoxicity call is “inactive”. Regarding `COc1ccc(NC(=O)Nc2ccc3c(c2)C(=O)N([C@H](C)CO)C[C@@H](C)[C@@H](CN(C)S(C)(=O)=O)O3)cc1`, the cytotoxicity call is “inactive”. With `C[C@H](CO)N1C[C@H](C)[C@@H](CN(C)S(=O)(=O)c2cn(C)cn2)Oc2cc(Br)ccc2S1(=O)=O`, the cytotoxicity call was “inactive”.

Consider `C[C@H]1CN([C@@H](C)CO)S(=O)(=O)c2ccc(C#CC3CC3)cc2O[C@@H]1CN(C)Cc1ccccc1F`, for which the cytotoxicity call was “inactive”. Turning to `C[C@H](CO)N1C[C@H](C)[C@@H](CN(C)S(=O)(=O)c2ccc(Cl)cc2)Oc2ccc(N(C)C)cc2CC1=O`, the cytotoxicity call was “inactive”. The result for `C[C@@H]1CN([C@@H](C)CO)C(=O)c2cc(NC(=O)Cn3cnnn3)ccc2O[C@@H]1CN(C)Cc1ccc(Oc2ccccc2)cc1` reads “inactive”. On to `Clc1nccc2ccccc12`, for which the cytotoxicity call is “inactive”.

Take `C=CCC[C@@H](Cc1ccc(F)cc1)C(=O)OC[C@@H](NC(=O)[C@@H](CC=C)CC(=O)N[C@@H](CO)Cc1ccccc1)C(C)(C)C`: the cytotoxicity call was “inactive”.

On to `CN(C)CCOC(c1ccccc1)c1ccccc1.Cl`, for which the cytotoxicity call is “inactive”.

Turning to `C[C@H](CO)N1C[C@H](C)[C@@H](CN(C)Cc2ccc(-c3ccccc3)cc2)Oc2ccc(NS(=O)(=O)c3ccc(Cl)cc3)cc2CC1=O`, the cytotoxicity call was “inactive”. The result for `C[C@H]1CCCCO[C@@H](CN(C)Cc2ccc(C(F)(F)F)cc2)[C@@H](C)CN([C@@H](C)CO)C(=O)c2cc(NC(=O)Nc3ccc(F)cc3)ccc2O1` reads “active”. For `C[C@@H]1CN([C@@H](C)CO)C(=O)Cc2cc(NC(=O)Nc3ccc(C(F)(F)F)cc3)ccc2O[C@@H]1CN(C)C(=O)Nc1ccc2c(c1)OCO2`, the cytotoxicity call was “active”. Turning to `COc1ccc(S(=O)(=O)Nc2ccc3c(c2)C(=O)N([C@@H](C)CO)C[C@H](C)[C@@H](CN(C)S(=O)(=O)c2cn(C)cn2)O3)cc1`, the cytotoxicity call is “inactive”. In the case of `C[C@H]1CCCCO[C@H](CN(C)C(=O)C2CCCCC2)[C@@H](C)CN([C@@H](C)CO)C(=O)c2cc(NC(=O)NC3CCCCC3)ccc2O1`, the cytotoxicity call was “inactive”.

For `O=C(C[C@H]1CC[C@H]2[C@@H](COC[C@@H](O)CN2S(=O)(=O)c2ccccc2)O1)NCCN1CCCCC1`, the cytotoxicity call is “inactive”. Consider `Cc1ccc(S(=O)(=O)N2C[C@H](O)COC[C@@H]3O[C@H](CC(=O)NCCCN(C)C)CC[C@H]32)cc1`, for which the cytotoxicity call is “inactive”.

The record behind these values is the antibiotic and cytotoxicity screens of Wong et al. (2023).
